Activity calls are given as the source filed them.
Legend:
[1] = system: PRMT1 (protein arginine N-methyltransferase 1); experiment: PRMT1 binders on small-molecule microarrays, primary screen, biochemical, small-molecule microarray, 635 nm fluorescence (AID 1088); conditions: small-molecule microarray binding, higher = more signal;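 also: binding of Prmt1 protein to compounds spotted on small-molecule microarray slides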
[2] = yeast growth modulation, basal conditions, primary screen, YJM789 clinical isolate, OD600, 24 h (AID 1089);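 also: growth of clinical yeast isolate S. cerevisiae YJM 789 seeded 1000 cells per well; test concentration not given here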; conditions: S. cerevisiae YJM789 growth, higher = more signal, called active from +8 up or from −8 down
[3] = fission yeast growth modulation, primary screen, strain 972, OD600, 24 h, no modulator (AID 1090);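 also: basal condition with compound alone and no growth modifier present; test concentration not given here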; conditions: S. pombe 972 growth, higher = more signal, called active from +8 up or from −8 down
[4] = S. cerevisiae growth modulation with rapamycin, primary screen, strain BY4716, OD600, 96 h (AID 1091); conditions: higher = more signal, called active from +8 up or from −8 down; also: test concentration not given here
[5] = molecular target: Torsin-1A-interacting protein 2 (Homo sapiens) (UniProt Q8NFQ8); experiment: LULL1 binders on small-molecule microarray, primary screen, cell lysate, human LULL1 lysate, 635/667 nm fluorescence (AID 1092); conditions: hLULL1 lysate binding, 635 nm fluorescence, higher = more signal;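 also: probe is lysate of COS7 cells overexpressing human LULL1; score merges per-feature 667 nm fluorescence with signal-to-noise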
[6] = E. coli growth modulation, two-sided OD650, primary screen, E. coli filamentation project, strain DRC41, 24 h (AID 1093); conditions: OD650, 24 h, higher = more signal, called active from +8 up or from −8 down;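 also: MC1000 strain lacking acrAB efflux and sulA so SOS filamentation is blocked; test concentration not given here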
[7] = small-molecule microarray binders of probe aLefty2, primary screen, biochemical, biotinylated probe, 635/667 nm fluorescence (AID 1094); conditions: higher = more signal;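 also: score merges spot fluorescence near 667 nm with spot signal-to-noise ratio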
[8] = system: Noggin (protein binding on small-molecule microarray); experiment: Noggin binders on small-molecule microarray, primary screen, biochemical, 635/667 nm fluorescence (AID 1095); conditions: 635 nm fluorescence, higher = more signal;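 also: score merges 667 nm feature fluorescence with signal to noise over triplicate slides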
[9] = molecular target: Neurogenic locus notch homolog protein 3 (Homo sapiens) (UniProt Q9UM47); experiment: NOTCH3 binders on small-molecule microarray, primary screen, biochemical, 635/667 nm fluorescence (AID 1096); conditions: NOTCH3 binding, 635 nm fluorescence, higher = more signal
[10] = small-molecule microarray binders of probe aEGFR, primary screen, biochemical, biotinylated probe, 635/667 nm fluorescence (AID 1097); conditions: higher = more signal;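 also: probe is a biotinylated anti-EGFR antibody binding compounds printed on slides; score combines fluorescence near 667 nm and signal to noise of each spot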
[11] = system: Plasmodium falciparum Sir2 (PF13_0152, Sir2A); experiment: pfSir2 binders on small-molecule microarrays, primary screen, biochemical, small-molecule microarray, 635 nm fluorescence (AID 1098); conditions: small-molecule microarray binding, fluorescence 635 nm; higher = more signal;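 also: score merges spot fluorescence intensity with its signal-to-noise ratio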
[12] = small-molecule microarray binders of probe aDKK1, primary screen, biochemical, biotinylated probe, 635/667 nm fluorescence (AID 1099); conditions: higher = more signal;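 also: score merges 667nm spot fluorescence with signal to noise across triplicate slides; reference of the scale not given here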
[13] = small-molecule microarray binders of probe aCHRDL2, primary screen, biochemical, biotinylated probe, 635/667 nm fluorescence (AID 1100); conditions: higher = more signal
[14] = splicing luciferase reporter signal modulators, primary screen, spliceosome inhibition project, cell-based, HEK293, splice +/- reporter (AID 1101); conditions: luminescence, 24 h, higher = more signal, called active from +8 up or from −8 down;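 also: HEK293 cells carrying a splicing-competent luciferase reporter gene; test concentration not given here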
[15] = molecular target: Fibroblast growth factor 10 (Homo sapiens) (UniProt O15520); experiment: FGF10 binders on small-molecule microarrays, primary screen, biochemical, small-molecule microarray, 635 nm fluorescence (AID 1102); conditions: FGF10 binding, fluorescence 635 nm, higher = more signal
[16] = system: glycogen synthase kinase-3 (GSK3A per assay name; protocol says GSK3B); experiment: GSK3 binders on small-molecule microarrays, primary screen, biochemical, small-molecule microarray, 635 nm fluorescence, GSK3A (AID 1103); conditions: small-molecule microarray binding, fluorescence 635 nm; higher = more signal; also: the record names both GSK3A and GSK3B
[17] = molecular target: Epidermal growth factor receptor (Homo sapiens) (UniProt P00533); experiment: EGFR binders on small-molecule microarrays, primary screen, biochemical, small-molecule microarray, 635 nm fluorescence (AID 1104); conditions: EGFR binding, higher = more signal;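 also: score merges 667 nm emission intensity with spot signal to noise over triplicate slides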
[18] = molecular target: Follistatin-related protein 3 (Homo sapiens) (UniProt O95633); experiment: FSTL3 binders on small-molecule microarrays, primary screen, biochemical, small-molecule microarray, 635 nm fluorescence (AID 1105); conditions: FSTL3 binding, higher = more signal;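 also: score merges emission near 667 nm and signal to noise per printed spot across three slides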
[19] = molecular target: Dickkopf-related protein 1 (Homo sapiens) (UniProt O94907); experiment: DKK1 binders on small-molecule microarrays, primary screen, biochemical, small-molecule microarray, 635 nm fluorescence scan (AID 1106); conditions: DKK1 binding, higher = more signal;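 also: score merges emission near 667 nm with signal to noise over three replicate slides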
[20] = system: Inhibin beta A chain (activin A); experiment: INHBA (activin A) binders on microarrays, primary screen, biochemical, small-molecule microarray, 635 nm fluorescence scan (AID 1107); conditions: small-molecule microarray binding, higher = more signal;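 also: mouse activin A protein probed at 4.33 µg/mL on printed slides; score merges bound-protein fluorescence near 667 nm with spot signal-to-noise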

Neurogenic locus notch homolog protein 3 (Homo sapiens), sequence (Q9UM47 whole entry, looked up): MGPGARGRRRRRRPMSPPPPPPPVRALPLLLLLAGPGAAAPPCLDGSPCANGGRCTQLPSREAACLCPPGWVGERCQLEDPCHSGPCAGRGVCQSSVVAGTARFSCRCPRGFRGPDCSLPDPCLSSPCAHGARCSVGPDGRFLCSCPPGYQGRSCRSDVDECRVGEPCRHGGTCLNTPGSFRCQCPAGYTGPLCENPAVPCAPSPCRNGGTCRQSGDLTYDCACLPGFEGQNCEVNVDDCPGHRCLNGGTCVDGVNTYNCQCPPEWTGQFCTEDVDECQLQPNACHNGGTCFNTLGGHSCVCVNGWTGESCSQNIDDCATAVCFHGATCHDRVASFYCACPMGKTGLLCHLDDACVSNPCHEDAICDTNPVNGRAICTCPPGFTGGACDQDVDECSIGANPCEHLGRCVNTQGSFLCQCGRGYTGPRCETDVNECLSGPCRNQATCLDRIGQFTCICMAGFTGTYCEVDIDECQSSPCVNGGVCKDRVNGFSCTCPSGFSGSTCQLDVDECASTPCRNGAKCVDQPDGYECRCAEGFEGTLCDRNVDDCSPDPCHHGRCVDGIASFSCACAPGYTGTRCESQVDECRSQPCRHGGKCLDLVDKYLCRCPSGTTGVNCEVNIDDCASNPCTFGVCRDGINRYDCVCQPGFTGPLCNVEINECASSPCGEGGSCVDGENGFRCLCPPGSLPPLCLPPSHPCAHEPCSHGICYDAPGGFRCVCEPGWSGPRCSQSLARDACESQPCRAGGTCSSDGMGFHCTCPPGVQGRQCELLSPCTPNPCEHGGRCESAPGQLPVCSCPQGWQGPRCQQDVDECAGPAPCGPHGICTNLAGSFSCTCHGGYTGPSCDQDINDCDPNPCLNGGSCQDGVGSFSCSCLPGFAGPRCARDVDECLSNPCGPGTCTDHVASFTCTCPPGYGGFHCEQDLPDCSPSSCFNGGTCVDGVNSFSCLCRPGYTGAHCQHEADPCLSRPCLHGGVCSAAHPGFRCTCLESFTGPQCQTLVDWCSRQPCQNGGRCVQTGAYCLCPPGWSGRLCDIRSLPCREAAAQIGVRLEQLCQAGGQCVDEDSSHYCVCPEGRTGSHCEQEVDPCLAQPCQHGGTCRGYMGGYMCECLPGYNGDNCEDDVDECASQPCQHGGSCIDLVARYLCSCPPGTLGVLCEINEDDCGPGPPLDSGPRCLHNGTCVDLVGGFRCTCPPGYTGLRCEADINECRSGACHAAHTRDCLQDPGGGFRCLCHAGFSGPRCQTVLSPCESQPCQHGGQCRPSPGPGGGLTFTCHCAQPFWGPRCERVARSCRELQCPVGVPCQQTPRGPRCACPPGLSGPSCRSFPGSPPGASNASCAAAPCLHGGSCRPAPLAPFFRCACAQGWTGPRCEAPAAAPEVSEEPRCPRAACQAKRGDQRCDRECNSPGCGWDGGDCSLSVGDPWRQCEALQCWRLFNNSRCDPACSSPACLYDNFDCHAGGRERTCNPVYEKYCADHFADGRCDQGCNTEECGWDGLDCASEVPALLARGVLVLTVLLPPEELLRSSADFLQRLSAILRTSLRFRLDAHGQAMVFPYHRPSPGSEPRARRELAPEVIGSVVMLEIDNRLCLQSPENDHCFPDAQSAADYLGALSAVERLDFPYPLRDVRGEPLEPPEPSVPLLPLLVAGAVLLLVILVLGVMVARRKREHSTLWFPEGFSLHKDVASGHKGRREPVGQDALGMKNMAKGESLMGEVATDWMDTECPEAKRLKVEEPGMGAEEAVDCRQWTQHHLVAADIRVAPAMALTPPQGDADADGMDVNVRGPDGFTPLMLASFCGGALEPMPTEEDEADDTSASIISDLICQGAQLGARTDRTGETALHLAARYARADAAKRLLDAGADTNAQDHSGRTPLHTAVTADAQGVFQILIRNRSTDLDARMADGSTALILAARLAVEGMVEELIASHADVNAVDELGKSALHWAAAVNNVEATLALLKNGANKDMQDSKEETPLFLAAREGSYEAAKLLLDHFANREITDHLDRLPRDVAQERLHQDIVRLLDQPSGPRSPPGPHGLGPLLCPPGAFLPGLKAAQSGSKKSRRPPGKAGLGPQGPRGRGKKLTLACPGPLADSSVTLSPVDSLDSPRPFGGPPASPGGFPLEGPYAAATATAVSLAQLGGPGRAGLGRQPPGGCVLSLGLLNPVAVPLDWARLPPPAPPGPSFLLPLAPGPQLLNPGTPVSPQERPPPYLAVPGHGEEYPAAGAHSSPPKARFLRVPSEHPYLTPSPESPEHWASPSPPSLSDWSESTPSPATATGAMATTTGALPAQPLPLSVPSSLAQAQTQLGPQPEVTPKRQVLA
Follistatin-related protein 3 (Homo sapiens), sequence (O95633 whole entry, looked up): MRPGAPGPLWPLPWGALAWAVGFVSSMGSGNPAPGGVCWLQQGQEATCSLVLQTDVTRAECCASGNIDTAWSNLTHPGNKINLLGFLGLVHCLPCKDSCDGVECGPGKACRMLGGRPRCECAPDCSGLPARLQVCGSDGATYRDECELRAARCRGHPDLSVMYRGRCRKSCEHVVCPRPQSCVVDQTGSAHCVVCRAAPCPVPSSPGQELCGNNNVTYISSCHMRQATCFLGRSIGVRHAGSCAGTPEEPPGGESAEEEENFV
Torsin-1A-interacting protein 2 (Homo sapiens), sequence (Q8NFQ8 whole entry, looked up): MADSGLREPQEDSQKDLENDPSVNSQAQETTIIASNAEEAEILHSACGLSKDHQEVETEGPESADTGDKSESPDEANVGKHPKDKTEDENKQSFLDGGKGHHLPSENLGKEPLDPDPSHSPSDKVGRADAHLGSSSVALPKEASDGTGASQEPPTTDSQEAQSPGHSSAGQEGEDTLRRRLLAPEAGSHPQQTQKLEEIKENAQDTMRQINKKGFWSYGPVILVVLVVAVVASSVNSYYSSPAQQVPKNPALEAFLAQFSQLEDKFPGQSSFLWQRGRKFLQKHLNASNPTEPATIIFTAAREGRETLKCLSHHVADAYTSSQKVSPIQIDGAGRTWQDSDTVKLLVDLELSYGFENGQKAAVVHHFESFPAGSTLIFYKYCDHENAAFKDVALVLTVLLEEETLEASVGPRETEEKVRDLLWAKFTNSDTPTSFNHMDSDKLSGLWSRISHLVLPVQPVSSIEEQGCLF
Epidermal growth factor receptor (Homo sapiens), sequence (P00533 whole entry, looked up): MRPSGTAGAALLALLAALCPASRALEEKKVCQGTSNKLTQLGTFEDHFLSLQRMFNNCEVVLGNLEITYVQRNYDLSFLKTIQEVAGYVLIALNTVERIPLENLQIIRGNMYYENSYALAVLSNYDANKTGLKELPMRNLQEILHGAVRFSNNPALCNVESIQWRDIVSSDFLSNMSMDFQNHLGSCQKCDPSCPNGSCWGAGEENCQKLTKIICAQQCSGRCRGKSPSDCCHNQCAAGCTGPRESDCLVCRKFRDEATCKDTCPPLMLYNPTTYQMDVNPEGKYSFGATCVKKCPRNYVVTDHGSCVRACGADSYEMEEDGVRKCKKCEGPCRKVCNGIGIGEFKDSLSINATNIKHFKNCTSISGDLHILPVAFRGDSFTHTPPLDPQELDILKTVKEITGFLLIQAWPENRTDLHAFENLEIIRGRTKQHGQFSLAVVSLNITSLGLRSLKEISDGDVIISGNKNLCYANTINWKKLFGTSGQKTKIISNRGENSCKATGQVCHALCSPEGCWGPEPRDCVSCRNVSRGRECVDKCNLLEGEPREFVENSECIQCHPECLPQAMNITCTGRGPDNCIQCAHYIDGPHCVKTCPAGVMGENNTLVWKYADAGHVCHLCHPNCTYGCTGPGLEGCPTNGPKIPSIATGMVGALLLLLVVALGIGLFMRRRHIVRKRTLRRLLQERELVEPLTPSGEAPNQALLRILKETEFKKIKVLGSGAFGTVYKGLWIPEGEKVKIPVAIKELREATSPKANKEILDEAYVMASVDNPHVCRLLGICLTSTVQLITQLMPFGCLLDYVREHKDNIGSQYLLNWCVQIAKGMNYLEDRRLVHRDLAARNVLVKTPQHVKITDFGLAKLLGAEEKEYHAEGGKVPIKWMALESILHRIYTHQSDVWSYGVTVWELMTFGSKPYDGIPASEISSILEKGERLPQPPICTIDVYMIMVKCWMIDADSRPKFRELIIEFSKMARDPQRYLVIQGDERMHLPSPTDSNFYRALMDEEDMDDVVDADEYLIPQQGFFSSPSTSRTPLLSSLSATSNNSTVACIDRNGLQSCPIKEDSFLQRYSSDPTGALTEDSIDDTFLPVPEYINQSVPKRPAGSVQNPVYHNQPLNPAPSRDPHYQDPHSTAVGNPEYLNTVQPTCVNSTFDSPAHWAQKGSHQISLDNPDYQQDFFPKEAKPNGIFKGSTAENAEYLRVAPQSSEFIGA
Dickkopf-related protein 1 (Homo sapiens), sequence (O94907 whole entry, looked up): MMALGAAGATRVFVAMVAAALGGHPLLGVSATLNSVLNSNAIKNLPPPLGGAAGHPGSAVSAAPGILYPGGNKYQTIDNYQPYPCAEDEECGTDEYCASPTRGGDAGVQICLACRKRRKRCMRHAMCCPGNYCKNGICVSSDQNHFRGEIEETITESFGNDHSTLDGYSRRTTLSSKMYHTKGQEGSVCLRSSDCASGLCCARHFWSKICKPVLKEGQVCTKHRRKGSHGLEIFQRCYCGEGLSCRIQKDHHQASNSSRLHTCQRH
Fibroblast growth factor 10 (Homo sapiens), sequence (O15520 whole entry, looked up): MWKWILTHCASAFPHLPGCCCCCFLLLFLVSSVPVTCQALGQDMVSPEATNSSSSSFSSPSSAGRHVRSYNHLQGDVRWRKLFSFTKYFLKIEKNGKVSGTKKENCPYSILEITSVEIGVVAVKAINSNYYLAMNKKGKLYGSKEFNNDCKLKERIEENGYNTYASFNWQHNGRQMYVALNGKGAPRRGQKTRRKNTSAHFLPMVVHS

Structure (SMILES)	composite z-score [1]	z-score [2]	z-score [3]	z-score [4]	composite z-score [5]	z-score [6]	composite z-score [7]	composite z-score [8]	composite z-score [9]	composite z-score [10]	composite z-score [11]	composite z-score [12]	composite z-score [13]	z-score [14]	composite z-score [15]	composite z-score [16]	composite z-score [17]	composite z-score [18]	composite z-score [19]	composite z-score [20]
CCCC[C@@H]1C[C@H]1[C@@H](NC(=O)c1cccs1)c1ccc(Cl)cc1	-0.117	-0.0596 (inactive)	0.806 (inactive)	0.413 (inactive)	0.795	-1 (inactive)	-0.168	-1.69	-1.73	-0.288	0.509	0.517	0.943	-2.23 (inactive)	-1.5	-1.13	-1.34	-2.23	-1.75	0.269
O=C1OCCC/C=C\[C@H]2OC34C=CCN(CCN5CCOCC5)C(=O)[C@H]3N(CCCCCO)C(=O)[C@@H]4C12 (stereo not given in full)	-0.706	-0.114 (inactive)	-0.359 (inactive)	-0.824 (inactive)	-0.701	-0.763 (inactive)	-0.221	-0.987	0.0233	-0.281	1.52	-0.413	-0.0252	-0.755 (inactive)	-0.81	-0.188	-1.33	-0.762	-0.333	0.966
O=C(O)[C@@H]1Cc2c([nH]c3ccccc23)[C@@H](c2ccccc2)N1	-0.645	-0.0524 (inactive)	-0.474 (inactive)	-0.731 (inactive)	0.249	0.294 (inactive)	-0.106	0.483	0.46	-0.046	0.0269	-0.317	-0.58	-0.333 (inactive)	0.315	0.61	0.373	0.518	0.509	-0.332
CO[C@H]1COC(=O)CC=C[C@H](C)[C@@H](OC)COC(=O)CC=C[C@@H]1C	0.656	-0.49 (inactive)	-1.5 (inactive)	-0.98 (inactive)	-0.787	0.898 (inactive)	-0.169	0.764	-0.119	-0.0273	0.697	-0.546	-1.11	-1.06 (inactive)	0.597	0.309	0.751	0.522	0.991	0.716
CCOC(=O)C[C@H]1[C@H](OC(=O)c2cc3ccccc3oc2=O)[C@@H](NC(=O)C2CCCCC2)c2cc(OCCCO)ccc2N1C(=O)c1ccc2ccccc2n1	1.06	0.152 (inactive)	0.802 (inactive)	1.29 (inactive)	1.17	-0.865 (inactive)	-0.124	0.87	1.02	-0.154	0.631	-0.245	-0.273	-0.34 (inactive)	0.68	0.413	0.258	1.08	0.493	0.304
Cc1ccc(N2C(=O)c3ccccc3[C@](C)(C(=O)O)[C@@H]2c2ccc(CO)cc2)nc1	-1.11	0.508 (inactive)	-0.633 (inactive)	0.653 (inactive)	-1.18	1.62 (inactive)	-0.15	-2.06	-1.17	-0.427	-0.445	-0.322	0.365	0.763 (inactive)	-0.883	-1.45	-2.18	-1.21	-0.967	-0.292
C=CCC(OC(C)=O)[C@@H]1[C@@H](N(Cc2ccc(-c3ccccc3)cc2)C(=O)c2ccc(-c3ccccc3)cc2)c2cc(OCCCO)ccc2N1C(=O)Cc1ccc(OC)cc1 (stereo not given in full)	-0.22	-0.809 (inactive)	0.202 (inactive)	-0.253 (inactive)	0.669	-0.685 (inactive)	-0.0096	-0.0508	-0.0122	-0.0994	-0.322	0.0651	0.026	-0.792 (inactive)	0.035	-0.0305	-0.25	0.491	-0.345	1.28
CC(C)N1CC=CC23O[C@@H]4/C=C\CCCOC(=O)C4[C@H]2C(=O)N(CCCCCO)[C@@H]3C1=O (stereo not given in full)	-2.15	-0.927 (inactive)	-1.16 (inactive)	-0.693 (inactive)	-0.467	1.67 (inactive)	-0.208	-1.65	-1.89	-0.364	0.21	-0.195	0.632	0.0946 (inactive)	-0.655	-1.42	-1.97	-1.04	-1.09	0.213
Cc1ccc(N2C(=O)c3ccccc3[C@@H](C(=O)NCc3ccccc3)[C@@H]2c2ccc(CO)cc2)nc1	-0.363	0.938 (inactive)	-0.242 (inactive)	0.76 (inactive)	1.39	1.29 (inactive)	0.306	0.0163	-0.763	-0.166	-0.566	0.601	1.01	-1.47 (inactive)	0.329	-1.13	-0.446	-0.526	0.251	1.71
COC(=O)[C@@]1(Cc2ccccc2CN=[N+]=[N-])N=C(c2ccc(OCCCO)cc2)O[C@H]1c1ccccc1N=[N+]=[N-]	1.42	0.763 (inactive)	2.17 (inactive)	36 (active)	2.18	0.0738 (inactive)	-0.184	0.0678	0.698	-0.0372	1.31	0.244	0.973	-0.298 (inactive)	0.752	-0.381	-0.0185	-0.0661	-0.608	0.948
